Values without a mark were called inactive. For some of these results: Results with a measured potency or affinity are listed apart. Activity calls are given as the source filed them. Unless noted, the rule behind the calls is not given here.

The nature of test [1]: antimalarial activity against Dd2 strain (AID 2302;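 active = growth inhibition above 50% at the single 2 µM test dose, taken to imply half-maximal potency below 2 µM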;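 note: 0% = DMSO untreated growth and 100% = chloroquine plus artemisinin killed control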). As to conditions: P. falciparum Dd2 in RBCs, LDH growth readout, 72 h; at 2 µM; hits give high values.
Test [2] in a line: HepG2 cytotoxicity, primary screen, cytotoxicity control for P. falciparum antimalarial project, cell-based, ATP luminescence (AID 2303;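 active = inhibition above 50%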;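 note: 0% = DMSO wells and 100% = digitonin-killed cells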). As to conditions: HepG2 viability, 24-48 h, at 10 µM, hits give high values.
Test [3] addresses L-lactate dehydrogenase (Plasmodium falciparum (isolate CDC / Honduras)) (UniProt Q27743). As to the kind of experiment: PfLDH activity inhibition – cell lysate, 3D7 strain, counter-screen for P. falciparum growth inhibition project (AID 2304).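 Note: 0% = vehicle and 100% = reference inhibitor.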 The settings on record: P. falciparum 3D7 crude extract, LDH APAD/NBT absorbance; at 2 µM; hits give high values.
A short description of test [4]: inhibition of 3D7 malaria parasite growth – strain 3D7 (AID 2306).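 Note: 0% = DMSO wells and 100% = chloroquine plus artemisinin control wells.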 As to conditions: P. falciparum 3D7 erythrocytic growth, LDH absorbance, 72 h; at 2 µM; hits give high values.
The target in test [5] is Calcium-dependent protein kinase 1 (Plasmodium falciparum (isolate 3D7)) (UniProt P62344). The test is described as follows: PfCDPK1 kinase inhibitors, biochemical, TCAMS library (AID 1159585; cut-off not given, nearly all actives have IC50 up to about 0.98 µM;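 note: inhibitors leave more ATP so luminescence rises with inhibition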). As to conditions: recombinant PfCDPK1, Kinase-Glo ATP depletion luminescence.
Test [6] concerns the target Plasmodium falciparum protein kinase 6 (PK6, PF3D7_1337100) (UniProt Q8IDW1). As to the kind of experiment: PfPK6 kinase inhibitors, biochemical, TCAMS library (AID 1159586). As to conditions: recombinant PfPK6, Kinase-Glo ATP depletion luminescence.
Test [7] has as its target Protein kinase 7 (PK7), Plasmodium falciparum 3D7 (PF3D7_0213400) (UniProt Q7YTF7). The test is described as follows: inhibition of Plasmodium PK7 catalytic activity – biochemical, TCAMS antimalarial set, Kinase-Glo luminescence (AID 1159587). The settings on record: recombinant PfPK7, Kinase-Glo ATP depletion luminescence. (In Kinase-Glo more light means more ATP remaining.)

The target in test [8] is Calcium-dependent protein kinase 4 (Plasmodium falciparum (isolate 3D7)) (UniProt Q8IBS5). The test is described as follows: PfCDPK4 kinase inhibitors, biochemical, TCAMS library (AID 1159588; cut-off not given, nearly all actives have IC50 up to about 0.91 µM). As to conditions: recombinant PfCDPK4, Kinase-Glo ATP depletion luminescence.
Calcium-dependent protein kinase 4 (Plasmodium falciparum (isolate 3D7)), sequence (Q8IBS5 whole entry, looked up): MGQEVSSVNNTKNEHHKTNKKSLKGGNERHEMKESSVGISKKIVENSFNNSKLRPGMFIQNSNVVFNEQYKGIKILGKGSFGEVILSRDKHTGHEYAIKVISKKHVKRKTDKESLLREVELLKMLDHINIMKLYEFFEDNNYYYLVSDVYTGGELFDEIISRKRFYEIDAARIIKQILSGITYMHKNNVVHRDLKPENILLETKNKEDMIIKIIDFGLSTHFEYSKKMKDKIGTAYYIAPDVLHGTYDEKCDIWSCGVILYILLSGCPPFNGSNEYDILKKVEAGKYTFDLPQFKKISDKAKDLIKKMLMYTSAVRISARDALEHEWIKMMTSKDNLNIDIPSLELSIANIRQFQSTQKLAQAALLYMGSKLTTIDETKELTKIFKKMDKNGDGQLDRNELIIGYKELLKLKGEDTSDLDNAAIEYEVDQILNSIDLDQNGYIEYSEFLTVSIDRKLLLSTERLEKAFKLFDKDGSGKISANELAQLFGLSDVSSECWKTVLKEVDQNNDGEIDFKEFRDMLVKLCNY

Calcium-dependent protein kinase 1 (Plasmodium falciparum (isolate 3D7)), sequence (P62344 whole entry, looked up): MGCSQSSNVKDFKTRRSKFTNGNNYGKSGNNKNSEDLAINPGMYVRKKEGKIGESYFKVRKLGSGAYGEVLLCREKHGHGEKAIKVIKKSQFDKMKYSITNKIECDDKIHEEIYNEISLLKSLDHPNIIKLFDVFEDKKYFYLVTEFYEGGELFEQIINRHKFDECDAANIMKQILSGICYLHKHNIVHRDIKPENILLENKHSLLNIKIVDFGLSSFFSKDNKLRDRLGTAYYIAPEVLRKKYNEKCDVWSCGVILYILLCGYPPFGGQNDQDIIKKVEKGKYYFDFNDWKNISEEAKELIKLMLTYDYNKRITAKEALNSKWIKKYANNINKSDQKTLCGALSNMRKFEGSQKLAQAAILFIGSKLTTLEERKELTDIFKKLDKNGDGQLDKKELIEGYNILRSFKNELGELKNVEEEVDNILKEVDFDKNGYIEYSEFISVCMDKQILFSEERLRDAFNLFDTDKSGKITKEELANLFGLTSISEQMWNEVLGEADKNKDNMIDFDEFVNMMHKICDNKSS
Protein kinase 7 (PK7), Plasmodium falciparum 3D7 (PF3D7_0213400), sequence (Q7YTF7 1-343): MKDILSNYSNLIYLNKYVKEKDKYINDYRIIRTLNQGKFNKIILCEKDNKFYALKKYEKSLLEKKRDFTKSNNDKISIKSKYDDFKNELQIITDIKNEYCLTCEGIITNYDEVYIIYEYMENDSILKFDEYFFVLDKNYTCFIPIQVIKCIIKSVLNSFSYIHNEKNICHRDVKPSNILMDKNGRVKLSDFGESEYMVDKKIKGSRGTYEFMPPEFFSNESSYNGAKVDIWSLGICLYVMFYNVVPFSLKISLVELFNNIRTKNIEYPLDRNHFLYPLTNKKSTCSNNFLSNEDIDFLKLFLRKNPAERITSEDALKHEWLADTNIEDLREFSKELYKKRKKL
Plasmodium falciparum protein kinase 6 (PK6, PF3D7_1337100), sequence (Q8IDW1 1-305): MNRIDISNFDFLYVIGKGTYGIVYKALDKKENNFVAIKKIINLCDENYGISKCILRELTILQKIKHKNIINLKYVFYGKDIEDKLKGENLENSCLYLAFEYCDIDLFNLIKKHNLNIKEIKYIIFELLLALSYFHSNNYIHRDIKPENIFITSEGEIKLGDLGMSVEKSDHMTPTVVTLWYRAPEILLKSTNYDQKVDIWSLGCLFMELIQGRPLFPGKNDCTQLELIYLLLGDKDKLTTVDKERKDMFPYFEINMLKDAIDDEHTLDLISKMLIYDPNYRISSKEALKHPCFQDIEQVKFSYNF
L-lactate dehydrogenase (Plasmodium falciparum (isolate CDC / Honduras)), sequence (Q27743 whole entry, looked up): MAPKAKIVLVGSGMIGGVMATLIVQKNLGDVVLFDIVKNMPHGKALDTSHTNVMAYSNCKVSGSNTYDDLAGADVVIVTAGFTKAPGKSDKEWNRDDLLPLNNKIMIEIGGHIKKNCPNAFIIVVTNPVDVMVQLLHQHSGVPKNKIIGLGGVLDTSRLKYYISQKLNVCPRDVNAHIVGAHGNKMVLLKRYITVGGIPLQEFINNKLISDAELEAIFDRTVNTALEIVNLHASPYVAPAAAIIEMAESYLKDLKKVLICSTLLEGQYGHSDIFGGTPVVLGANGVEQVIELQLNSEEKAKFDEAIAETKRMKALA

As to `CCC1(CC)N=C(N)N=C(N)N1OCc1ccc(Cl)c(Cl)c1`, the growth inhibition in test [1] was 49%; in test [4] it was 94% (active). The inhibition was 49% in test [2] and -1% in test [3]. Further, the outcome in test [5], in test [6], in test [7] and in test [8] was inactive.
In the case of `CCCCOc1ccccc1C(=O)NCc1csc(-c2ccccc2)n1`, the growth inhibition is 91% (active) in test [1] and 93% (active) in test [4]. Also, the values for the inhibition in test [2] and in test [3] were 17% and 0%, respectively. Also, the outcome in test [5], in test [6], in test [7] and in test [8] was inactive.
For the molecule `O=C(/C=C/c1ccc(Cl)c(Cl)c1)NCCCCCN1CCCC(C(=O)Nc2ccc(Cl)c(Cl)c2)C1` (stereo not given), the values for the growth inhibition in test [1] and in test [4] were 11% and 100% (active), respectively. The inhibition in test [2] is 53% (active); in test [3], -1%. The outcome in test [5], in test [6], in test [7] and in test [8] was inactive.
In the case of `CCCCC(=O)Nc1nc2ccc([N+](=O)[O-])cc2s1`, the growth inhibition is 69% (active) in test [1] and 91% (active) in test [4]. For the same molecule, the figures for the inhibition in test [2] and in test [3] were 9% and -5%, respectively. The outcome in test [5], in test [6], in test [7] and in test [8] was inactive.
Regarding `O=C(Nc1ccc(Cl)cc1)c1ccc(CN2CCCN(CC3CCCCC3)CC2)cc1`, the growth inhibition in test [1] is 42%; in test [4] it was 92% (active). Also, the inhibition in test [2] is 48%; in test [3], 0%. Also, the outcome in test [5], in test [6], in test [7] and in test [8] was inactive.
Take `CN(C)c1ccc(CN2CCCCC(NC(=O)c3cc(-c4ccccc4F)cs3)C2)cc1` (stereo not given): the growth inhibition in test [1] was 28%; in test [4], 100% (active). In addition, the inhibition in test [2] was 13%; in test [3], 5%. Also, the result in test [5], in test [6], in test [7] and in test [8] was inactive.
As for `COc1cc2nc(NCc3ccccc3)nc(NCc3ccccc3)c2cc1OC`, the growth inhibition in test [1] and in test [4] was 102% (active) throughout. For the same molecule, the results for the inhibition in test [2] and in test [3] were 66% (active) and -3%, respectively. Moreover, the outcome in test [5], in test [6], in test [7] and in test [8] was inactive.
For the molecule `O=C(COc1ccccc1)N(Cc1ccc(-c2ccc(CNC3Cc4ccccc4C3)cc2)cc1)C1CCNCC1`, the growth inhibition in test [1] was 8%; in test [4], 100% (active). The inhibition in test [2] is 26%; in test [3], -1%. Moreover, the result in test [5], in test [6], in test [7] and in test [8] was inactive.
Regarding `COC(=O)c1cccc(CNCc2cccc(-c3ccc(-c4nc5ccccc5[nH]4)s3)c2)c1`, the growth inhibition in test [1] was 59% (active); in test [4], 93% (active). Also, the inhibition was -2% in test [2] and -6% in test [3]. In addition, the result in test [5], in test [6], in test [7] and in test [8] was inactive.
Regarding `CS(=O)(=O)NCCCNCc1cccc(-c2csc(-c3nc4ccccc4[nH]3)c2)c1`, the growth inhibition in test [1] was 9%; in test [4] it was 95% (active). For the same molecule, the inhibition in test [2] was 23%; in test [3], 8%. Further, the result in test [5], in test [6], in test [7] and in test [8] was inactive.
Regarding `Cc1cc(NCCc2ccccc2)nc(NC(=NCC(=O)OC(C)(C)C)Nc2ccc(C(F)(F)F)cc2)n1`, the growth inhibition is 97% (active) in test [1] and 100% (active) in test [4]. The inhibition in test [2] was 23%; in test [3], 2%. In addition, the result in test [5], in test [6], in test [7] and in test [8] was inactive.
As for `COc1ccc(N2C(N)=NC(N)=NC2(C)C)cc1OC`, the figures for the growth inhibition in test [1] and in test [4] were -4% and 95% (active), respectively. Moreover, the figures for the inhibition in test [2] and in test [3] were 13% and -2%, respectively. Moreover, the result in test [5], in test [6], in test [7] and in test [8] was inactive.
With `OC(CNc1ccnc(Nc2ccc(Cl)cc2)n1)c1cccc(C(F)(F)F)c1` (stereo not given), the growth inhibition in test [1] was 84% (active); in test [4], 101% (active). For the same molecule, the inhibition in test [2] was 9%; in test [3] it was 4%. Also, the result in test [5], in test [6], in test [7] and in test [8] was inactive.
In the case of `COc1ccc(-c2cnc3[nH]cc(-c4ccc(C(=O)O)c(C)c4)c3c2)cn1`, the growth inhibition in test [1] and in test [4] was 99% (active) throughout. Also, the inhibition in test [2] is 23%; in test [3], -5%. Moreover, the outcome in test [5], in test [6], in test [7] and in test [8] was inactive.
Turning to `CCCc1cc2c3c(N)nc(N)nc3ccc2n1C(CC)CC`, the growth inhibition is 73% (active) in test [1] and 102% (active) in test [4]. For the same molecule, the figures for the inhibition in test [2] and in test [3] were 70% (active) and -1%, respectively. Besides, the outcome in test [5], in test [6], in test [7] and in test [8] was inactive.
In the case of `O=C(CNC1CCCCC1)Nc1cccc(C(=O)Nc2cccc(C(F)(F)F)c2)c1`, the growth inhibition was 80% (active) in test [1] and 93% (active) in test [4]. Moreover, the inhibition in test [2] was 17%; in test [3] it was -6%. Besides, the result in test [5], in test [6], in test [7] and in test [8] was inactive.
Take `Nc1nc2cccc3ccc4cccc1c4c32`: the values for the growth inhibition in test [1] and in test [4] were 69% (active) and 101% (active), respectively. Also, the results for the inhibition in test [2] and in test [3] were 26% and -1%, respectively. Also, the outcome in test [5], in test [6], in test [7] and in test [8] was inactive.
For `CC[C@@]1(O)C(=O)OCc2c1cc1n(c2=O)Cc2c-1nc1cc3c(cc1c2CN1CCN(C)CC1)OCCO3`, the results for the growth inhibition in test [1] and in test [4] were 97% (active) and 98% (active), respectively. The inhibition in test [2] was 79% (active); in test [3], 1%. The outcome in test [5], in test [6], in test [7] and in test [8] was inactive.
Consider `Cc1ccc(NC(=O)NC2CCN(c3ccnc4cc(Cl)ccc34)C2)cc1` (stereo not given), for which the growth inhibition in test [1] was 96% (active); in test [4] it was 101% (active). Further, the inhibition in test [2] is 19%; in test [3], 5%. Besides, the outcome in test [5], in test [6], in test [7] and in test [8] was inactive.
Turning to `COc1ccc2nc(C)cc(NN=Cc3cccc(Cl)c3)c2c1`, the growth inhibition in test [1] was 100% (active); in test [4] it was 101% (active). Further, the results for the inhibition in test [2] and in test [3] were 13% and 7%, respectively. Moreover, the result in test [5], in test [6], in test [7] and in test [8] was inactive.

By inhibition is commonly meant the relative decrease from the control value, in per cent.

These data come from PubChem BioAssay.
